Env fusion inh = inhibitors of HIV-1 Env-driven cell-cell fusion, primary screen, HeLa-JRFL effector, CEM21 target cells, luciferase; inhibition, % at 12.3 µM; 360,000 tested, 1.1% active;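 active = mean replicate inhibition score of at least 50 and every replicate individually at or above 50; inconclusive = only one of the two criteria met; inactive = mean below 50 and not all replicates reaching 50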
MITF act = activators of MITF-driven TRPM1 promoter reporter, primary screen, cell-based, SK-MEL-5, luciferase, single point; SK-MEL-5 TRPM1-promoter luciferase, 24 h; % of positive control, neutral wells = 0; activation, % at 12.5 µM; 300,000 tested, 0.75% active;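 active = mean activation of at least 80% with every replicate also reaching 80%; inconclusive = mean reaches 80% but some replicate falls short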
Wnt act = Wnt/beta-catenin pathway activators, primary screen, cell-based, plate reader, single point. 300,000 tested, 1.2% active. Wnt/beta-catenin reporter cell assay, activator. AID 743398, 2014. activation, % at 9.35 µM; in the data active = activation above about 30%, passing the limit was not always enough; inconclusive = no clear call, values can overlap the other calls
esBAF inh = Bmi1 luciferase reporter increase in mESCs, primary screen, esBAF inhibitor project, mouse ES cells, Bmi1 luciferase knock-in, single point; 24 h; 100% = twice the neutral-well signal; reporter increase, % at 12.5 µM; 350,000 tested, 2% active; AID 602393, 2012; in the data active = activation above about 40%; inconclusive = no clear call, values can overlap the other calls;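 note: a rise in the Bmi1 reporter signal indicates esBAF inhibition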
miR-122 sensor = miR-122 Renilla sensor signal increase in Huh7, primary screen, miR-122 inhibitor project, cell-based, single point, plate reader; Huh7 miR-122 Renilla luciferase sensor, 48 h; neutral wells = 0, positive control = 100; activation (reporter increase), % at 12.5 µM; 340,000 tested, 0.3% active;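 active = mean replicate activation score at least 90 and every replicate individually at or above 90; inconclusive = only one of the two criteria met; inactive = neither criterion met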;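 note: higher luciferase means less miR-122 activity so hits act as miR-122 inhibitors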
Hits are given with their value; - = inactive; ? = inconclusive; . = no result shown; [ ] = another dose, or the depositor's remark. The list is not random: actives were taken first. Their share in the collection is about 3.4%.

SMILES	Env fusion inh	MITF act	Wnt act	esBAF inh	miR-122 sensor
Cc1noc(C)c1NC(=O)Nc1ccc2c(c1)C(=O)N([C@@H](C)CO)C[C@@H](C)[C@@H](CN(C)S(=O)(=O)c1ccccc1)OCCCC[C@H](C)O2	-	.	.	-	-
CC(=O)Nc1ccc2c(c1)C(=O)N(C)[C@@H]1CC[C@H](CC(=O)NCC3CCCCC3)O[C@H]1CO2	-	.	.	-	-
O=C(N=C1N=C2C=CC(Br)=CN2Cc2ccccc21)c1ccc([N+](=O)[O-])cc1[N+](=O)[O-]	-	-	55.6	.	.
Cc1ccc(N2CCN(C(=O)c3cn(CC4CCCCC4)nn3)C(C)C2)cc1 (stereo unspecified)	.	-	40	.	-
CN1c2ccc(-c3cccc(F)c3)cc2[C@H]2[C@H](CCN2C(=O)c2ccccc2F)[C@H]1CO	.	.	.	-	107[16.7 µM]
N#Cc1ccccc1OCC(=O)OCC(=O)NC1CCCCC1	-	-	-	-	.
CNC[C@H]1OCCCC[C@@H](C)Oc2ccc(NS(=O)(=O)c3ccc(OC)cc3)cc2C(=O)N([C@H](C)CO)C[C@H]1C	-	.	.	-	-
Nc1nonc1C(=O)NCCNCc1c(OCc2ccccc2F)ccc2ccccc12	103	-	.	-	.
C/C(=N\NC(=O)c1ccc2c(c1)OCO2)c1ccc(C(=O)O)s1	-	-	-	.	.
c1coc(CNc2c3c(nc4ncnn24)CCCC3)c1	-	-	-	.	-
COc1ccc(-c2nnc(SCC(=O)N3CCCC3)o2)cc1	-	-	-	45	-
O=C(Nc1cccc(-c2ccc(N3CCCCC3)nn2)c1)c1ccc(Br)o1	.	-	?	-	-
CCOC(=O)c1cnn2c(C)cc(-c3ccccc3)nc12	-	.	43	.	.
CCCc1ccc2oc(C(=O)N3CCC(N4CCCC(O)C4)CC3)c(C)c2c1 (stereo unspecified)	-	-	-	-	-
COc1c(C(=O)Nc2nnc(C3CC3)s2)csc1Cl	-	-	-	47.7	-
N#C/C(=C\c1ccc(N2CCOCC2)cc1)c1ccccc1	.	142.5	33.0	-	-
COc1ccc(CNC(=O)c2ccc3ccccc3n2)cc1	-	.	-	82	-
O=C(Nc1ccc2oc(-c3ccccc3F)nc2c1)c1ncn[nH]1	-	-	52	-	-
O=S(=O)(c1ccc(Cl)cc1)N1CCC2(CC1)OCCN2S(=O)(=O)c1cccs1	-	-	-	-	135.3
Cc1occc1C(=O)N/N=C/C=C/c1ccc(N(C)C)cc1	-	-	-	61.5	-
COCC(=O)OCc1cc2cccc(C)c2[nH]c1=O	-	-	42	.	.
CO[C@@H]1CN(C)C(=O)c2ccc(NC(=O)C3CC3)cc2OC[C@H](C)N(C(=O)NC(C)C)C[C@H]1C	.	.	.	-	.
O=C(C1CC1)N1CCc2cc(Br)cc(S(=O)(=O)N3CCCCCC3)c21	-	.	41	.	.
C[C@@H]1CN([C@@H](C)CO)C(=O)Cc2cc(NS(=O)(=O)c3ccc(Cl)cc3)ccc2O[C@H]1CN(C)C(=O)Nc1ccc2c(c1)OCO2	-	.	.	-	-
CCOc1cc(C)c(S(=O)(=O)Nc2ccc(F)cc2)cc1C	-	-	.	-	304
SMILES	Env fusion inh	MITF act	Wnt act	esBAF inh	miR-122 sensor
CO[C@H]1CN(C)C(=O)c2ccc(NC(=O)c3ccccc3F)cc2OC[C@H](C)N(C(C)=O)C[C@@H]1C	.	.	.	-	.
C[C@H]1CN([C@@H](C)CO)C(=O)CCCn2cc(nn2)CO[C@H]1CN(C)Cc1ccc(C(F)(F)F)cc1	-	.	.	-	-
C[C@H](CO)N1C[C@H](C)[C@@H](CN(C)C)Oc2ccc(NC(=O)Nc3cccc4ccccc34)cc2CC1=O	.	.	.	-	-
CN=Cc1sc2ccccc2c1O	.	-	-	-	-
CNC[C@@H]1OCCCC[C@@H](C)Oc2ccc(NC(=O)c3ccccc3)cc2C(=O)N([C@@H](C)CO)C[C@H]1C	-	.	.	-	-
O=C(CNC(=O)c1ccc(Cl)cc1)NNC(=O)c1ccc(Br)cc1	-	-	55	-	-
O=C1CSC(=S)N1N=Cc1ccc(OCc2ccccc2)cc1	-	.	-	50	-
Fc1ccc2cnc(-c3ccsc3)cc2c1	-	.	-	.	.
CC(=O)N(C)C[C@H]1Oc2ncc(-c3ccccc3F)cc2C(=O)N([C@@H](C)CO)C[C@H]1C	-	.	.	-	-
CCCC(=O)Nc1ccc2c(c1)C(=O)N(C)[C@H]1CC[C@H](CC(=O)O)O[C@H]1CO2	-	.	.	-	-
O=C(Cn1cc2c(n1)CCCC2)Nc1cc(-c2cccc(Cl)c2)no1	-	.	-	51	-
O=C(/C=C/c1cccs1)c1ccc(NC(=O)c2cccc(Br)c2)cc1	-	-	-	-	-
COc1cc2ccc(-c3ccc4ccccc4n3)cc2cc1OC	-	.	50	.	.
CCc1ccc2nc(NC(=O)C3CCN(c4ncnc5sc(C)c(C)c45)CC3)sc2c1	-	-	-	59.5	-
O=[N+]([O-])c1ccccc1N/N=C\c1ccccc1Cl	.	-	.	62	-
COc1ccc(C2=Nc3ccccc3NC(=O)C2N(C(=O)c2cnc(C)cn2)c2ccc(N3CCOCC3)cc2)cc1 (stereo unspecified)	-	.	-	48	-
CCOc1ccc(C(C)=O)cc1COC(=O)c1ccccc1C(=O)N(C)Cc1ccccc1	98	-	-	-	-
O=C(CCc1ccc(S(=O)(=O)N2CCOCC2)cc1)Nc1nc(COc2ccccc2)cs1	79.7	-	.	-	-
COc1ccc(-c2cc3ccc(O)cc3oc2=O)cc1	-	89	-	-	-
CON(C)C(=O)/C=C/c1ccc([B-](F)(F)F)cc1	-	-	-	47	-
Cc1ccccc1NC(=O)Cn1cnc2c(oc3nc4c(cc32)CCCC4)c1=O	-	-	-	-	-
O=C(N[C@H]1CC[C@@H](CCn2cc(C3(O)CCCC3)nn2)O[C@@H]1CO)C1CCCCC1	-	.	.	-	.
CO[C@@H]1CN(C)C(=O)c2ccc(NS(C)(=O)=O)cc2OC[C@@H](C)N(S(C)(=O)=O)C[C@H]1C	-	.	.	-	.
O=C(Nc1ccccc1)c1cc2ccccc2c(=O)s1	-	-	.	.	-
O=C(NC1Cc2ccccc2C1)[C@@H]1[C@@H](CO)[C@@H]2Cn3c(cccc3=O)[C@H]1N2Cc1ccccc1F	.	.	.	-	-
Cc1ccc(C(=O)c2cc3ccccc3o2)cc1[N+](=O)[O-]	-	-	-	67	-
Cc1cccc(NC(=O)c2ccoc2C)n1	.	-	.	45.4	-
O=C(Nc1ccc(-c2cnco2)cc1)c1ccccc1	-	86	-	.	.
CC(C)NC(=O)Nc1cccc2c1O[C@@H](CN(C)Cc1ccc(C(=O)O)cc1)[C@@H](C)CN([C@@H](C)CO)C2=O	.	.	.	-	-
C[C@@H]1CN([C@H](C)CO)C(=O)c2cc(NC(=O)Nc3cccc4ccccc34)ccc2O[C@@H](C)CCCCO[C@H]1CN(C)S(=O)(=O)c1ccc(F)cc1	-	.	.	-	-
